From PubChem BioAssay AID1852 (Sanford-Burnham Center for Chemical Genomics, 2009)
Hit rate of the full screen: of about 2,500 compounds, about 1,100 (44%) were called active. So high a share suggests a set chosen from earlier hits. The list shows a part of the results. Unmarked numbers belong to inactive results.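 How the source made its calls: active means inhibition above 50% at 4 µM in the single-point screen; inactive means inhibition of 50% or less.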

Test: blockers of TNF-a NF-kB luciferase induction – cell-based, HEK293T NF-kB-Luc, luminescence, selectivity assay for NOD1/NOD2 signaling inhibitor project, primary screen (AID 1852)
Conditions: TNF-a induced, 14 h, at 4 µM, hits give high values

SMILES | inhibition
OCCCNc1nccc(-c2cc(Nc3cccc(Cl)c3)ncn2)n1 | 98.2% (active)
O=C(Nc1ccc(N2CCN(Cc3ccccc3F)CC2)cc1)c1ccc([N+](=O)[O-])o1 | 20%
COc1ccc(NS(=O)(=O)c2ccc3c(c2)Cc2ccccc2-3)cn1 | 25.4%
CCN(CC)S(=O)(=O)c1ccc(NC(=O)Nc2cccc(C(F)(F)F)c2)cc1 | 10.5%
COc1ccc(C)cc1S(=O)(=O)N(CC(=O)Nc1cccc([N+](=O)[O-])c1)c1ccc(C)cc1 | 16.5%
CC(=O)NC(c1cccs1)c1cc([N+](=O)[O-])c2cccnc2c1O (centres undefined) | 105% (active)
COc1ccc(CCNc2oc(COc3ccc(Br)cc3)nc2C#N)cc1OC | 24.5%
CCOC(=O)c1c(NC(=S)NCCc2ccccc2)sc2c1CC(C(C)C)OC2 (centres undefined) | 82.3% (active)
COc1ccc2nc(Nc3nc(C)c(C(C)=O)s3)sc2c1 | -12.9%
O=[N+]([O-])c1ccc(NC(=S)NCc2ccc(F)cc2)cc1 | 22.1%
CC(C)Cc1ccc(S(=O)(=O)Nc2ccccn2)cc1 | 15.7%
O=C(CCl)N1N=C(c2ccco2)CC1c1cccs1 (centres undefined) | 56% (active)
CCN1/C(=C/c2ccc3cc(C)ccc3[n+]2CC)Sc2cc(C)c(C)cc21 | 54.5% (active)
O=C(CCN1C(=O)c2ccc([N+](=O)[O-])cc2C1=O)Nc1ccc(O)cc1C(=O)O | -3.9%
O=C(Nc1nc(-c2ccccn2)cs1)c1cc(Cl)ccc1[N+](=O)[O-] | 105% (active)
Cc1cccc(/C=C(\c2nc3ccccc3[nH]2)S(=O)(=O)c2ccccc2)c1 | 82.2% (active)
CCC(=O)Nc1ccc(C(=O)Cn2ncc(Cl)c(Cl)c2=O)cc1 | 56.5% (active)
Cc1ccnc(NC(=O)Nc2ccc3c(c2)N(C)C(=O)CS3)c1 | -55.6%
Cc1ccc(SCc2cc(=O)[nH]c(SCC(=O)Nc3cc(Cl)ccc3Cl)n2)cc1 | 28.1%
CCC(Cc1ccccc1)NS(=O)(=O)c1ccc2c(c1)NC(=O)C(C)S2 (centres undefined) | -1.2%
Nc1ncc([N+](=O)[O-])c(N2CCCCCC2)n1 | 86.3% (active)
COc1cc(-c2n[nH]c(=S)n2-c2ccc(C)cc2)cc(OC)c1OC | 2.4%
Cc1ccc(N=Nc2ccc(O)c3ncccc23)cc1C | 105% (active)
COc1cccc(/C=N/NC(=O)CNC(=O)C(c2ccccc2)c2ccccc2)c1O | 92.3% (active)

SMILES | inhibition
Cc1nc2c(-c3ccc(F)cc3)cnn2c(N)c1-c1ccccc1 | -226%
O=C(NC1CCCCC1)C(c1cccnc1)N(C(=O)CCl)c1ccc(F)cc1 (centres undefined) | 69.8% (active)
COc1ccc(-n2c(C)cc(C(=O)CSc3nnc(-c4cccs4)o3)c2C)cc1 | 71.7% (active)
COc1ccc(-n2nc(C#N)c(Cl)cc2=O)cc1 | 59.1% (active)
COCCN(C(=O)CCl)C(C(=O)NC1CCCCC1)c1ccccc1C (centres undefined) | 56.7% (active)
COc1cccc(/C=C/c2ccc3cccc(O)c3n2)c1OC | -20%
COc1ccc(CNC(=O)c2cc3c(C)nc4ccccc4c3o2)c(OC)c1 | 62.8% (active)
CC(C)NC(=O)c1sc(=S)n2c1[nH]c(=O)c1ccc(C(=O)NCCc3ccc(Cl)cc3)cc12 | 42.5%
O=[N+]([O-])c1ccc(NC(=S)NCCc2ccc(F)cc2)cc1 | 18.3%
O=S(=O)(c1ccc(N=C2NN=C(c3cc(F)ccc3F)CS2)cc1)N1CCOCC1 | 77.4% (active)
O=C(CCl)Nc1cc(S(=O)(=O)N2CCCCCC2)ccc1Cl | 17.6%
N#Cc1c2ccc(O)cc2n2ccccc12 | 70% (active)
N=C1SC(c2ccccc2)C(=O)N1c1ncc(Cc2ccccc2Cl)s1 (centres undefined) | 106% (active)
O=C(Nc1nccs1)c1sc2cc(Cl)ccc2c1Cl | 103% (active)
CSC(=S)N/N=C(\C)c1ccc(Br)cc1 | 11.8%
COc1ccc2cc3c(N)nn(C(=O)C4CCC(C(C)(C)C)CC4)c3nc2c1 (centres undefined) | 104% (active)
COc1cccc(NC(=O)CN(C)CC(=O)Nc2ccc(C)c([N+](=O)[O-])c2)c1 | 42.8%
CCCCN(c1ccccc1)c1ncnc(N)c1[N+](=O)[O-] | 83.7% (active)
COc1cc(NC(=O)c2cc3ccccc3cc2O)c(OC)cc1Cl | 47.5%
COCC1CCN(C(=O)c2cc(COc3cccc4cnccc34)on2)CC1 | 52.7% (active)
COc1cc(S(=O)(=O)n2cnc(C)c2)ccc1Br | -6%
COc1ccc(CNC(=O)c2c(C)oc3c2C(=O)c2ccccc2C3=O)cc1 | 100% (active)
COc1cc(C(=O)Nc2cccc(-c3nc4cc(C)ccc4o3)c2)cc(OC)c1OC | -51.1%
COc1ccc(CCNc2ncnc3sc(C)cc23)cc1OC | 58.6% (active)

SMILES | inhibition
CCCCOC(=O)c1[nH]c2c(c1C)C(=O)CC(c1cc(OC)c(OC)c(OC)c1)C2 (centres undefined) | 47.1%
CCc1c(C)nc2ccc(Br)cc2c1SCCC#N | 43.8%
CCS(=O)(=O)c1ncc(Cl)c(C(=O)Nc2ccc(S(=O)(=O)N(C)c3ccccc3)cc2)n1 | 88.3% (active)
COCCCN(C(=O)Cc1ccc(Cl)c(Cl)c1)c1c(N)n(Cc2ccccc2)c(=O)[nH]c1=O | 7.8%
O=C(c1[nH]ncc1-c1ccccc1)C1CO1 (centres undefined) | 2.8%
CCCCc1nc(N2CCN(C(=O)c3ccco3)CC2)c(C#N)c2c1CCCC2 | 29.5%
CC1C/C(=C\c2cccnc2)C(=O)/C(=C/c2cccnc2)C1 (centres undefined) | 109% (active)
CC(=O)c1c(C)[nH]c(C(=O)OCC(=O)Nc2ccc(C)cc2[N+](=O)[O-])c1C | 79.4% (active)
COc1ccccc1-c1nc(C#N)c(N2CCN(c3cccc(Cl)c3)CC2)o1 | -20.8%
O=c1c2c(nc3c(-c4ccc(Cl)cc4)c[nH]n13)CCCC2 | 75.3% (active)
C=CC[n+]1ccc(/C=C2\C=Cc3cc(C)ccc3N2CC)c2ccccc21 | 84.9% (active)
COc1cc(/C=C2\C(=N)N3N=C(S(C)(=O)=O)SC3=NC2=O)ccc1OCCOc1ccc(C)cc1 | -39.5%
COc1cc(/C=C/c2ccc3cccc(O)c3n2)cc(OC)c1OC | 105% (active)
C/C(=N\NC(=O)c1cc(C2CC2)nc2ccccc12)c1ccc(O)cc1O | 66.6% (active)
Cc1ccc(C(=O)O/N=C(\N)c2ccccn2)c(Cl)c1 | -56.4%
C/C(=N\NC(=O)c1c(C)nc2ccccn12)c1ccc(O)cc1O | 69.2% (active)
COc1cc(/C=C2/C(=O)NN(c3cccc(Cl)c3)C2=O)cc(OC)c1O | 99.4% (active)
CC(=O)c1ccc(Sc2nnnn2-c2ccccc2)c([N+](=O)[O-])c1 | 61.3% (active)
Cc1ccc(C)c(S(=O)(=O)Nc2cc(SCC(=O)O)c(O)c3ccccc23)c1 | 105% (active)
CC(C)(C)NC(=S)N/N=C/c1cc(Br)c(O)c(Br)c1 | 34.5%
COc1ccccc1CNC(=O)C1CCN(C(=O)[C@@H]2Cc3ccccc3CN2)CC1 | 14.5%
COc1ccc(Cc2nc(-c3ccc(-n4cccc4)cc3)no2)cc1OC | 48.8%
Cc1ccc(S(=O)(=O)Nc2ccccc2/C=N/c2nc3ccccc3n2C)cc1 | 89.4% (active)
Cc1ccc(NS(=O)(=O)c2cc(NC(=O)c3ccc4c(c3)NC(=O)CS4)ccc2C)c(C)c1 | 3.2%

SMILES | inhibition
Cc1ccc(C)c(-n2c3nc(=O)[nH]c(=O)c-3cc3cc([N+](=O)[O-])ccc32)c1 | 58.5% (active)
Cc1oc2c(F)c(F)c(F)c(F)c2c1S(=O)(=O)Nc1cccc(C(F)(F)F)c1 | 87.4% (active)
CCOC(=O)C1=C(c2ccc(OC)cc2)C(=O)c2ccccc2C1=O | 108% (active)
C/C(=N\NC(=O)c1ccc(CN2CCc3ccccc3C2)cc1)c1ccccc1O | 77.8% (active)
N=C1SCC(=O)N1c1ncc(Cc2cccc(Cl)c2)s1 | 101% (active)
Fc1ccc(C2CCCN2Cc2nc(Cc3ccccc3F)no2)cc1 (centres undefined) | -0.4%
Cc1csc2ncnc(N3CCN(C(=O)Nc4ccc(OC(F)(F)F)cc4)CC3)c12 | 102% (active)
C/C(=N\NC(=O)c1cccc(Br)c1)c1ccccn1 | 98% (active)
CCN(CC)S(=O)(=O)c1cc(OC)ccc1N=Nc1ccc(O)c2ncccc12 | -1.5%
COc1ccc(-c2csc(NC(=O)c3ccccc3NS(=O)(=O)c3ccc(F)c(F)c3)n2)cc1 | 82.3% (active)
N#Cc1ccc(NC(=O)Nc2ccc(Cl)cc2)cc1 | 22.5%
O=C(Nc1ccccn1)C1CCN(c2ncnc3c2nc2n3CCCCC2)CC1 | 66.3% (active)
O=C(Nc1nc(-c2ccccn2)cs1)Nc1ccc(F)cc1F | 82.1% (active)
COc1cc([N+](=O)[O-])cc2sc(NC(=O)c3c(F)cccc3F)nc12 | 16.4%
Cc1nc(N2CCN(c3ccccc3O)CC2)c2c(-c3ccccc3)csc2n1 | -13.5%
Cc1ccc(-n2c(-c3ccc(Br)cc3)c[n+]3c2CCc2ccc4cccnc4c2-3)cc1 | 85% (active)
S=c1[nH]nc(C2CCCCC2)n1/N=C/c1ccncc1 | 82.9% (active)
O=C(CCl)Nc1ccccc1Sc1ccc(Cl)cc1 | 33.5%
CCOc1ccc(-c2nc(CSCC(=O)N3CCN(c4cccc(OC)c4)CC3)c(C)o2)cc1 | 49.3%
CCN(c1ccc(C)cc1)S(=O)(=O)c1nnc(NC(=O)c2ccco2)s1 | 10.4%
COC(=O)c1scc(C#N)c1N/N=C(\C#N)S(=O)(=O)c1ccc(Cl)cc1 | -8.6%
CC(=O)N(Cc1ccc(F)cc1)C1=C(NCCc2ccccc2)C(=O)c2ccccc2C1=O | 102% (active)
